# Test results reported in PubChem BioAssay AID1645854 (Buhrlage Lab, Dana-Farber Cancer Institute and Novartis …, 2021).
# About 140 (0.3%) of roughly 47,000 compounds were called active. The list comes from a sample in which actives are over-represented; it also holds similar structures and randomly drawn compounds. A number with no mark means an inactive call. Cut-off read from the data, not from the text of the source: active = inhibition above about 30%; inactive = the rest.
# Biological target: Ubiquitin carboxyl-terminal hydrolase 7 (Homo sapiens) (UniProt Q93009)
# Sequence (Q93009 whole entry, looked up): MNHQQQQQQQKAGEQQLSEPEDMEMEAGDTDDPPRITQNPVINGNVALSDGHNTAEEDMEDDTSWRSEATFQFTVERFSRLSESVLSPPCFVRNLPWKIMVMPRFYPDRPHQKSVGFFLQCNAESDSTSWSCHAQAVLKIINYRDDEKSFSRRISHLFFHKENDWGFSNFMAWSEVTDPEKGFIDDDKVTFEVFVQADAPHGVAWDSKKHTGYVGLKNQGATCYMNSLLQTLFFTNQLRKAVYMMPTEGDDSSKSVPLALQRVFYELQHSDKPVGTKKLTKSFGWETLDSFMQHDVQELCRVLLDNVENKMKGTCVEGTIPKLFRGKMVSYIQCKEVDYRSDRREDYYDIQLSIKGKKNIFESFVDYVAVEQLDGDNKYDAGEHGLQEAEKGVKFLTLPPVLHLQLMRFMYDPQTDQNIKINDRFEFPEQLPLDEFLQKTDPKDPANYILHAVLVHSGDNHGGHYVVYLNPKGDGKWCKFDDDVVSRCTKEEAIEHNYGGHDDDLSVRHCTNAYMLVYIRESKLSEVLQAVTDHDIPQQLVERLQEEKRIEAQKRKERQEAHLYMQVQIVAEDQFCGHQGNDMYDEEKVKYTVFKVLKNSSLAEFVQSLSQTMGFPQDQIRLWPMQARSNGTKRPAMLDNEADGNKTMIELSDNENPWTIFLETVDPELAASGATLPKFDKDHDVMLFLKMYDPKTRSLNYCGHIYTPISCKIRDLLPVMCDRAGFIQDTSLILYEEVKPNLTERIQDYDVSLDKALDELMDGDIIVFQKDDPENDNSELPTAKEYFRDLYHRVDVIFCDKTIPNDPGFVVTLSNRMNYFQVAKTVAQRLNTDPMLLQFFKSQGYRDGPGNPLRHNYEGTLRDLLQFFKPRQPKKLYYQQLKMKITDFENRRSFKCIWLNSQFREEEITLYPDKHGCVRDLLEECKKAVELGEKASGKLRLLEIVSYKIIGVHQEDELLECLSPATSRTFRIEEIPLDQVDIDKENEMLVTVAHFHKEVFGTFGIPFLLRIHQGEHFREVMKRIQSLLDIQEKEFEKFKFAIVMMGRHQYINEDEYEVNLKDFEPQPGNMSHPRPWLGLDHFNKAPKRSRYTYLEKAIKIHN
# Test: inhibitors of human USP7 deubiquitinase (AID 1645854)
# Details: purified USP7, Ub-rhodamine cleavage fluorescence; at 20 µM; stronger effect = higher value
row,Structure (SMILES),inhibition
1,CC(C)CCNC(=O)C(=O)c1cn(CC(=O)N2CCCC2)c2ccccc12,-9.94%
2,COc1ccc(-c2nc3ccccc3c3nnc(SCC(N)=O)n23)cc1,6.48%
3,CCS(=O)(=O)N1CCC(c2nc(C)c(-c3ccnc(C)n3)s2)CC1,3.86%
4,COc1ccc(C2CC(=O)n3nc(-c4cccc(C)c4)nc3S2)cc1 (centres undefined),0.741%
5,COc1ccc(-c2nnc(-c3ccccc3)o2)cc1S(=O)(=O)N1CCc2ccccc2C1,8.25%
6,Cc1nn(C)c(Cl)c1C1CCCN1C(=O)c1ccc(C)n(C)c1=O (centres undefined),2.77%
7,O=C(c1nc(-c2ccc3cc[nH]c3c2)no1)N1CCN(c2nsc3ccccc23)CC1,2.44%
8,O=C(NCc1ccncc1)c1nc(-c2ccc(N3CCCCC3)nc2)no1,-95.1%
9,CC1=NOC(CNS(=O)(=O)c2cc(C)ccc2C)C1 (centres undefined),-0.759%
10,Cc1cc(O)c2c(C)c(CC(=O)N3CCC[C@H]3C(=O)O)c(=O)oc2c1,0.928%
11,Cc1nn(Cc2ccccc2)c(C)c1C(=O)NS(=O)(=O)c1ccccc1Cl,1.27%
12,CCOC(=O)Nc1cc(C)nn1-c1ncnc2c1cnn2-c1ccc(F)cc1,0.0906%
13,COCCn1cnc2c1c(=O)n(CC(=O)Nc1c(C)cc(C)cc1C)c(=O)n2Cc1ccccc1,0.0199%
14,COC(=O)c1c(C)[nH]c(C(=O)C(C)OC(=O)c2cccc(F)c2)c1C (centres undefined),-2.46%
15,COc1ccc(CC(=O)N2CCCCC2c2ccc3c(=O)n(C)c(=O)n(C)c3n2)cc1 (centres undefined),0.092%
16,CCC(=O)NC(=NCCc1c[nH]c2ccc(Cl)cc12)Nc1nc(C)cc(C)n1,6.43%
17,O=C(CN1C(=O)[C@@H]2CCCN2c2ncccc21)NCc1ccccc1F,-0.124%
18,CC(C)Cc1cc(-c2nn3c(-c4ccccc4Cl)nnc3s2)n[nH]1,7.86%
19,CCc1ccccc1NC(=O)COc1nsnc1N1CCOCC1,-0.647%
20,C=C1CCC2[C@](C)(CCC[C@]2(C)C(=O)OC)[C@H]1CCc1ccoc1CNCC(=O)O (some centres undefined),1.95%
21,CC(C)NC(=O)N1CC[C@H]2COC(=O)N(Cc3ccccc3)[C@@H]2C1,3.45%
22,CC1(C)CCc2c(cc(OCC(=O)NCC(=O)O)c3c4c(c(=O)oc23)CCC4)O1,8.33%

row,Structure (SMILES),inhibition
1,CSc1cccc(NC(=O)CC(=O)Nc2ccc3nc4n(c(=O)c3c2)CCCCC4)c1,1.86%
2,O=S(=O)(c1cc(-c2noc(C3CC3)n2)cs1)N1CCc2ccccc21,7.51%
3,Cn1cc(C2=CCN(S(=O)(=O)c3cccc4cccnc34)CC2)c2cccnc21,-2.34%
4,CN(Cc1ccccc1)Cc1cn[nH]c1-c1ccc(Cl)cc1,-24%
5,Cc1ccccc1NC(=O)N1CCC(CC(=O)N2CCCCC2)CC1,5.39%
6,COc1cc2c(c(OC)c1OC)-c1ccc(N3CCN(Cc4ccccc4)CC3)c(=O)cc1[C@@H](NC(C)=O)CC2,-1.92%
7,Cc1cnc(C(=O)N2CC[C@@H]3[C@H]2CCCC(=O)N3Cc2ccccc2C(F)(F)F)cn1,-3.69%
8,Cc1csc(C2(NC(=O)Cc3cc(C)on3)CCCC2)n1,-8.11%
9,CNS(=O)(=O)c1ccc(CNC(=O)c2cc(-c3ccc(C)cc3)no2)cc1,4.58%
10,Cc1ccccc1CS(=O)(=O)Cc1ccc(C(=O)Nc2noc3ccccc23)o1,2.52%
11,CCc1ccc(-n2nnc(C(=O)Nc3nnc(CC)s3)c2C)cc1,0.00527%
12,COc1ccc(C(=O)Nc2ccccc2N2CCOCC2)cc1S(=O)(=O)N(C)Cc1ccccc1,2.61%
13,Cc1nc(CN2CCn3c(CNC(=O)C4CC4)cnc3C2C)cs1 (centres undefined),-127%
14,O=C(NCc1cccnc1)c1cc(-c2ccncc2)n(-c2ccc(F)cc2)n1,0.279%
15,COc1ccccc1NC(=O)CSc1nc2ccccc2n1S(=O)(=O)c1ccc(Br)cc1,-6.03%
16,COc1ccccc1CNS(=O)(=O)c1ccc2c(c1)C(=O)N(C)c1ncccc1O2,1.09%
17,O=C(Nc1nc2ccc(S(=O)(=O)N3CCOCC3)cc2s1)c1cc2ccccc2oc1=O,0.00877%
18,C=C1CCC2[C@](C)(CCC[C@]2(C)C(=O)OC)[C@H]1CCc1ccoc1/C=C/C(=O)O (some centres undefined),37.2% (active)
19,Cn1c(CNC(=O)c2cn3ccccc3n2)nc2ccccc21,-4.22%
20,O=C(C1CCC1)N1CCCC(c2nc(N3CCOCC3)ncc2-c2cccnc2)C1 (centres undefined),1.73%
21,O=C(Nc1cccc(S(=O)(=O)N2CCCCCC2)c1)c1ccc(N2CCOCC2)c([N+](=O)[O-])c1,8.97%
22,Cc1cn(C)c(C2CCCN2C(=O)c2cc(C)nc3onc(C)c23)n1 (centres undefined),-2.53%

row,Structure (SMILES),inhibition
1,CCOc1ccccc1C1C2=C(CC(C)(C)CC2=O)Nc2ccccc2N1C(=O)c1ccccc1 (centres undefined),-4.8%
2,O=C(CCc1ccccc1)N1C[C@@H]2OCC(=O)N(C3CCOCC3)[C@H]2C1,10.2%
3,CC1(C)C(=O)Nc2ccc(S(=O)(=O)NCc3ccc(F)cc3)cc21,1.68%
4,CCCNC(=O)c1nc2c(o1)CN(CC1CC1)C2,0.464%
5,CC(/C=C/C(=O)NO)=C\C(C)C(=O)c1ccc(N(C)C)cc1 (centres undefined),-1.05%
6,CC(C)C(=O)N[C@@H](CO)[C@H](O)c1ccc([N+](=O)[O-])cc1,0.416%
7,COc1ccc(C2C3CCCCC3(O)CCN2C(=O)/C=C/c2cc(OC)c(OC)c(OC)c2)c(OC)c1 (centres undefined),2.72%
8,O=C(COc1ccccc1-c1nnc(-c2ccccc2)o1)Nc1cc(F)ccc1F,5.06%
9,Cc1cc(CN2CCN(S(C)(=O)=O)CC(C(=O)N(C)C)C2)no1 (centres undefined),0.0126%
10,Cn1c(=O)n(C2CCN(CCc3ccccc3)CC2)c2ncncc21,2.05%
11,Cc1cc(-c2cnc(C)nc2C2CCN(C(=O)Cc3ccccc3F)CC2)on1,0.853%
12,Cc1c(S(=O)(=O)N2CCCC2)cc(C(=O)Nc2ccccc2F)n1C,1.4%
13,COc1ccccc1CNc1ccc2c(cc1=O)[C@@H](NC(C)=O)CCc1cc(OC)c(OC)c(OC)c1-2,-13.3%
14,COc1ccc(-c2cnc(N(C)C)nc2C2CCCCN2)cc1 (centres undefined),-4.92%
15,COc1ccc(-c2nonc2NC(=O)Cc2ccccc2)cc1OC,-0.82%
16,CC(Nc1nnc(Cc2ccccc2)c(=O)[nH]1)c1ccccc1 (centres undefined),19.7%
17,CN1C(=O)OC2(CCN(S(=O)(=O)c3ccccc3)CC2)c2ccccc21,4.14%
18,COc1ccccc1CNC(=O)c1nc(N2CCSCC2)c2cn(C)nc2n1,-2.16%
19,Cn1cncc1-c1cncc(CC2CCCN(S(C)(=O)=O)C2)n1 (centres undefined),0.0473%
20,O=C(CN(Cc1ccccc1)S(=O)(=O)c1ccccc1)N1CCCCCC1,-6.83%
